# Assay results as given in the supplement of paper PMC10849652.
# Of roughly 7,900 targets only a part is listed; those with a hit were picked by preference. About 0.6% of all pairs of compound and target were hits. Unmarked numbers belong to inactive results.
# What was measured:
# Experiment in all cases: log2 fold change, soluble protein after heating vs DMSO (PISA); higher = thermal stabilisation; K562 cells, 10 uM, 30 min; active = over 0.2 and 3.5 SD of the protein, either way, in both replicates (recomputed)
# volasertib = compound: CC[C@@H]1C(=O)N(C)c2cnc(Nc3ccc(C(=O)N[C@H]4CC[C@H](N5CCN(CC6CC6)CC5)CC4)cc3OC)nc2N1C(C)C [volasertib]
# In short: (§1)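 K562 cells at 2×10^6 cells/mL were given 10 μM compound for 30 min. Aliquots then went through 3 min of heating across 48°C-58°C, were pooled, and were extracted in PBS with 0.5% NP-40 at 4°C, and the supernatant after 21,000xg for 90 min was quantified by TMTpro 16plex LC-MS/MS with channel sums equalised. Thermal stability relative to control samples, from duplicates, is given as log2 fold change.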
# epoxomicin = compound: CC[C@H](C)[C@@H](C(=O)N[C@@H]([C@@H](C)O)C(=O)N[C@@H](CC(C)C)C(=O)[C@]1(CO1)C)NC(=O)[C@H]([C@@H](C)CC)N(C)C(=O)C [epoxomicin]
# In short: as §1
# [1] = compound: CCn1c(C(=O)N(C2CC2)C2CC2)cc2c3c(ncn3C)c(Nc3cc(C)n(C)n3)nc21
# In short: as §1
# [2] = compound: CN(C)CC(=O)Nc1ccc2[nH]c(=O)c3ccccc3c2c1
# In short: as §1
# [3] = compound: CN1C2=C(C3=C1C(=O)N(N=C3)CC4=CC(=CC=C4)N)SC(=C2)S(=O)C
# In short: as §1
# rosiglitazone = compound: CN(CCOC1=CC=C(C=C1)C[C@H]2C(=O)NC(=O)S2)C3=CC=CC=N3 (racemic) [rosiglitazone]
# In short: as §1
# [4] = compound: CC[C@@H]1C(=O)N(C)c2cnc(Nc3ccc(C(=O)NC4CCN(C)CC4)cc3OC)nc2N1C1CCCC1
# In short: as §1
# [5] = compound: CCn1cc(-c2ccnc3[nH]c(-c4cccc(CN(C)C)c4)cc23)c(-c2ccc(NC(=O)N(C)C)cc2)n1
# In short: as §1
# [6] = compound: CN1CCC(CNc2ccc3ncc(-c4cccc(OC(F)(F)F)c4)n3n2)CC1
# In short: as §1
# [7] = compound: CC[C@H](C)N1C=C(C2=C(C=C(C=C21)C3=CN=C(C=C3)N4CCNCC4)C(=O)NCC5=C(C=C(NC5=O)C)C)C
# In short: as §1
# Chain of UniProt Q6ZVM7 (Q6ZVM7 whole entry, looked up): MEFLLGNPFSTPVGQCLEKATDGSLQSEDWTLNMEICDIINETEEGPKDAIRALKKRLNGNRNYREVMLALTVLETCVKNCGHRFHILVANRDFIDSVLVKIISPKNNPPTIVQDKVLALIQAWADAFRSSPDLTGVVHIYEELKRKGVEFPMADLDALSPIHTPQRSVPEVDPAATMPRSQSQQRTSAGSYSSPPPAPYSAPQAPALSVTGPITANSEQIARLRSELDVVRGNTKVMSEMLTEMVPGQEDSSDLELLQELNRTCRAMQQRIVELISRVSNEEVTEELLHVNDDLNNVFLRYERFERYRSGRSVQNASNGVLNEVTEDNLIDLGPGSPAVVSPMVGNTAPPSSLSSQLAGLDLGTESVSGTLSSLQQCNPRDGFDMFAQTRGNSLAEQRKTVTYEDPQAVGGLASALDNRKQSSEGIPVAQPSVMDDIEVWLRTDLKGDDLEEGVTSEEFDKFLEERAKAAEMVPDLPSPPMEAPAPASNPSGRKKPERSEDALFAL
# Chain of UniProt P57081 (P57081 whole entry, looked up): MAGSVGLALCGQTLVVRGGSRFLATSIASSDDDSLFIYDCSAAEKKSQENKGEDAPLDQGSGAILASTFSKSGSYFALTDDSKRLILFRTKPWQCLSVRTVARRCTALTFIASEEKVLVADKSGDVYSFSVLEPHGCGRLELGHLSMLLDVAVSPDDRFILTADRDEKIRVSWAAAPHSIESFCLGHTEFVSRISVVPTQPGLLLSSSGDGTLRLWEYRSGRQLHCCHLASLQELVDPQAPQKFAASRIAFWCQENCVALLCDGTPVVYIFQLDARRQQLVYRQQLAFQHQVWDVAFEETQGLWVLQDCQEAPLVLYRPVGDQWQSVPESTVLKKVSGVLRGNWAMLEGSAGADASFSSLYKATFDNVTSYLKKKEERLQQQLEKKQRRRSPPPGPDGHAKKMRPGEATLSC
# Chain of UniProt Q6PID6 (Q6PID6 whole entry, looked up): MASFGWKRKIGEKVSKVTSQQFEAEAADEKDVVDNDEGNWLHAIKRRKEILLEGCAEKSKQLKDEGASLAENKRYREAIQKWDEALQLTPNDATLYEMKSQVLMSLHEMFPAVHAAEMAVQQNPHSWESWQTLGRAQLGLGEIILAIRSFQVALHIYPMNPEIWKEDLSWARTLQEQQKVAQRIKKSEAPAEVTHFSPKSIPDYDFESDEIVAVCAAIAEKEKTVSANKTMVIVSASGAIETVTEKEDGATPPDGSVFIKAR
# Chain of UniProt Q629K1 (Q629K1 whole entry, looked up): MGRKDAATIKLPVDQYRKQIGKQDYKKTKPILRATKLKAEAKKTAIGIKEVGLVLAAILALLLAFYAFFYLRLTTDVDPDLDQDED
# Chain of UniProt Q7Z3V4 (Q7Z3V4 whole entry, looked up): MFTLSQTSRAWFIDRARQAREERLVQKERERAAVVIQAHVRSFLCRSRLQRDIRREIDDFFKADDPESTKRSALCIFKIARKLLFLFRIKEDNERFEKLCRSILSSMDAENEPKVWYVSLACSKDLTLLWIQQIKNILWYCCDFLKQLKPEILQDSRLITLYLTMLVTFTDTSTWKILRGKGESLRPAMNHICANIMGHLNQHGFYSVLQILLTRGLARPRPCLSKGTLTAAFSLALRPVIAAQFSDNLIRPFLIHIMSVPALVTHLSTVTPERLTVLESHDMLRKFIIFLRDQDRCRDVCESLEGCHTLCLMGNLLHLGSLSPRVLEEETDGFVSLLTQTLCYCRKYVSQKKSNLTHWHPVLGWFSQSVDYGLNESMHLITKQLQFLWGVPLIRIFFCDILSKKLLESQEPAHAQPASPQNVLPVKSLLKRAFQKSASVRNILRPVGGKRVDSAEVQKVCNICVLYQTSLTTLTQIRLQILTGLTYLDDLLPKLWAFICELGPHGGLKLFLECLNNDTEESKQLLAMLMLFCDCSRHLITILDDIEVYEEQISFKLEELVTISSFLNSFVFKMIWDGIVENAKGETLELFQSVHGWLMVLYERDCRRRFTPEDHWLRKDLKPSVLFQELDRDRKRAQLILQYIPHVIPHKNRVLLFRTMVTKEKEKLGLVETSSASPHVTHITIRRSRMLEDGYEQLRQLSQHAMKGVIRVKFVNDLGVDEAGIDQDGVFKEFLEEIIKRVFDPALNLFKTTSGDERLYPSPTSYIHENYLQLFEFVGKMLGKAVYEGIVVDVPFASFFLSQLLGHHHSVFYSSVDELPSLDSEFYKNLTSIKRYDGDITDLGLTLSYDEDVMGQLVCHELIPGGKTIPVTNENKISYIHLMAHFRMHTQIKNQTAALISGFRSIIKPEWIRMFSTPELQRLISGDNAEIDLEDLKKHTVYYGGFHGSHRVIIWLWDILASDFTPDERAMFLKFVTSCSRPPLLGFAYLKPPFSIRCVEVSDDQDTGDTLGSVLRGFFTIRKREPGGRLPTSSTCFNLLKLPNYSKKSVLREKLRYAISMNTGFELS
# Chain of UniProt Q16881 (Q16881 whole entry, looked up): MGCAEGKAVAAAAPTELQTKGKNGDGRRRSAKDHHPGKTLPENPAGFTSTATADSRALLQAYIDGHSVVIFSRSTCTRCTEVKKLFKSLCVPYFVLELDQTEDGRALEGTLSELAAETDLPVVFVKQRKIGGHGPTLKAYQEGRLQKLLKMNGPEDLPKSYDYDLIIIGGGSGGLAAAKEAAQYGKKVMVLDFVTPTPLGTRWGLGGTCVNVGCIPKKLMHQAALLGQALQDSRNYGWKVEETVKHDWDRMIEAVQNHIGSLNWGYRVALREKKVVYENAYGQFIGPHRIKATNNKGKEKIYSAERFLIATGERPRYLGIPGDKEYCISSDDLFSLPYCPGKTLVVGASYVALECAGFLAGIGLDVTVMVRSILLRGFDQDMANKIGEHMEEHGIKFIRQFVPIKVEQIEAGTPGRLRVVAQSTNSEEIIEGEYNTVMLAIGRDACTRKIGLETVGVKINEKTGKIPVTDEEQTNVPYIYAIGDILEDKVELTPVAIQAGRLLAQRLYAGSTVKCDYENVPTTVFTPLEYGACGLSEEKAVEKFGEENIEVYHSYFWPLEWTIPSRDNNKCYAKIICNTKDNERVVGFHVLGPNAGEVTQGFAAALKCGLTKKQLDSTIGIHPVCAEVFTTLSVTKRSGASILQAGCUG
# Chain of UniProt O60784 (O60784 whole entry, looked up): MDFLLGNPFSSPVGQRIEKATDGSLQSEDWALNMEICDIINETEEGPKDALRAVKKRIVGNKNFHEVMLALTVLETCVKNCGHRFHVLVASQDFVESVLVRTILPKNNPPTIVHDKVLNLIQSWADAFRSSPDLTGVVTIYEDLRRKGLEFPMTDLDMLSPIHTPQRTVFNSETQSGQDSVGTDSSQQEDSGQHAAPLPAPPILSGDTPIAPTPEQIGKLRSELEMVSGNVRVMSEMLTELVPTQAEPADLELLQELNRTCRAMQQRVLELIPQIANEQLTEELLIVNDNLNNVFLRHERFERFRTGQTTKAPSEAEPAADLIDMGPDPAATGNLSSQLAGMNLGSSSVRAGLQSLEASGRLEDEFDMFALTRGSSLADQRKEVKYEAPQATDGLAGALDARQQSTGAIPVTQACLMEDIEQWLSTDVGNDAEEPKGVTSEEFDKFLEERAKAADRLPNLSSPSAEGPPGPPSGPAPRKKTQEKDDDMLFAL
# Chain of UniProt P18887 (P18887 whole entry, looked up): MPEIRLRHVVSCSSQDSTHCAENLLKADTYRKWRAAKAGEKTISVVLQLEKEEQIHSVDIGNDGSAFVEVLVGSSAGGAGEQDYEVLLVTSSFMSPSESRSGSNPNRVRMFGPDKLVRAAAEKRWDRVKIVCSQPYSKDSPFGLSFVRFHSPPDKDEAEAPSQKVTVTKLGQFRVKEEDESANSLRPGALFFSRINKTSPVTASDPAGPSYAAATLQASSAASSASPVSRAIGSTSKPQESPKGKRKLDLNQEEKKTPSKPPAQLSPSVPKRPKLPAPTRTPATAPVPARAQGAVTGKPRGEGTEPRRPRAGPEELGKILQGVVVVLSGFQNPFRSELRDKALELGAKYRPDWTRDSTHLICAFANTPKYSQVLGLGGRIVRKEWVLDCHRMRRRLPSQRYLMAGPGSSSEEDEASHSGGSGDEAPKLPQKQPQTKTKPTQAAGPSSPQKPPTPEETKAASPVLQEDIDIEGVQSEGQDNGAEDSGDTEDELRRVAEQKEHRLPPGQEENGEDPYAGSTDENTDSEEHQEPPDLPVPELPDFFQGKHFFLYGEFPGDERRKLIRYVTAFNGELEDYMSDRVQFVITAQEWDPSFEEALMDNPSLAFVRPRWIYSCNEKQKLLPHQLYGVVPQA
# Chain of UniProt Q9BQB6 (Q9BQB6 whole entry, looked up): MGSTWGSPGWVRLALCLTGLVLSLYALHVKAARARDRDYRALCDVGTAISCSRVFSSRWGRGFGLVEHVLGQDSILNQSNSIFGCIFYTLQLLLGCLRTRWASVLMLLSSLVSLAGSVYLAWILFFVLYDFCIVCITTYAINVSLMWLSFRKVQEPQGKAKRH
# Chain of UniProt P30291 (P30291 whole entry, looked up): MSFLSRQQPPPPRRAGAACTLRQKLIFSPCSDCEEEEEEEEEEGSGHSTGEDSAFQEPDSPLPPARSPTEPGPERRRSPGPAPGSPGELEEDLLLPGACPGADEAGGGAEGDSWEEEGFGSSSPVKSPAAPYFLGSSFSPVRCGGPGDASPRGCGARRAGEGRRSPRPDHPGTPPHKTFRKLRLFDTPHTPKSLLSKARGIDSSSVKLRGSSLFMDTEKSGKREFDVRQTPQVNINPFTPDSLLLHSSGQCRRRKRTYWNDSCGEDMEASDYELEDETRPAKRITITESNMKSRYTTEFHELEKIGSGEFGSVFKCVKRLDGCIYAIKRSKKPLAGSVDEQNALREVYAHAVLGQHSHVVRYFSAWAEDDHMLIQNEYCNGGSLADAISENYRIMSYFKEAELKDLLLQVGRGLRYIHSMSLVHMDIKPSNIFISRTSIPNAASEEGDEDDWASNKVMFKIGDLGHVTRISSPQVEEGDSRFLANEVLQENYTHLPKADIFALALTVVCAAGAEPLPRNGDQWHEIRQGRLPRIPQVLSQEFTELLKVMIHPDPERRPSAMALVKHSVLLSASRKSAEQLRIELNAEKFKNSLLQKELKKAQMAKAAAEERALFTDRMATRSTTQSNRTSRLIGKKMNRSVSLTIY
Target,log2 fold change (volasertib),log2 fold change (epoxomicin),log2 fold change [1],log2 fold change [2],log2 fold change [3],log2 fold change (rosiglitazone),log2 fold change [4],log2 fold change [5],log2 fold change [6],log2 fold change [7]
ULBP1 (UniProt Q9BZM6),-0.178,0.152,-0.013,-0.019,0.007,–,–,–,–,–
WARS1 (UniProt G3V227),–,-0.28,–,-0.045,0.207,0.309,–,–,–,–
TXNRD1 isoform 7 (UniProt Q16881),-0.106,0.155,-0.001,-0.074,0.101,0.024,0.054,-0.501,-0.028,–
WARS1 (UniProt G3V277),–,–,-0.084,-0.163,–,0.078,–,0.098,-0.12,-0.041
TTC33 (UniProt Q6PID6),-0.027,0.049,0.012,-0.075,-0.048,0.035,0.038,-0.449 (active),0.138,–
TRIQK (UniProt Q629K1),–,-0.02,–,–,-0.04,0.039,–,–,–,–
TMEM219 (UniProt Q86XT9),-0.111,0.035,0.002,0.094,-0.085,0.078,–,0.037,-0.029,0.033
TOM1L2 (UniProt Q6ZVM7),–,-0.035,0.09,0.127,-0.071,–,–,–,–,-0.025
TRIM23 (UniProt P36406),–,–,-0.059,0.025,-0.116,-0.231,0.013,-0.089,-0.228,0.049
TVP23C (UniProt Q96ET8),0.068,–,0.039,-0.025,0,–,0.097,-0.019,-0.033,–
UBA52 (UniProt P62987),0.572,-0.29,0.071,-0.256,–,-0.151,0.227,0.351,0.369,–
XAB2 (UniProt Q9HCS7),–,0.019,–,–,0.026,–,–,–,–,–
VPS37A (UniProt Q8NEZ2),-0.707 (active),0.045,-0.001,0.165,0.025,0.021,–,-0.068,0.054,0.085
TOM1 (UniProt O60784),–,0.094,0.035,–,–,0.019,–,-0.072,-0.664 (active),–
UBXN8 (UniProt O00124),-0.179,0.073,–,-0.051,0.147,0.259,0.081,-0.039,-0.297,–
UBE3B (UniProt Q7Z3V4),-0.554 (active),-0.023,–,–,-0.007,0.179,–,–,–,0.088
TSPAN13 (UniProt O95857),0.098,-0.148,0.097,0.512 (active),-0.036,0,–,-0.098,-0.003,-0.083
TMEM184C (UniProt Q9NVA4),–,0.087,–,-0.013,-0.237,0.088,-0.03,0.08,-0.492 (active),0.033

Target,log2 fold change (volasertib),log2 fold change (epoxomicin),log2 fold change [1],log2 fold change [2],log2 fold change [3],log2 fold change (rosiglitazone),log2 fold change [4],log2 fold change [5],log2 fold change [6],log2 fold change [7]
WARS1 (UniProt G3V339),–,-0.238,–,–,–,–,–,–,–,–
UBE2J2 isoform 3 (UniProt Q8N2K1),-0.157,0.254,0.047,0.04,-0.055,0.068,-0.07,-0.418,0.122,–
UBAP2L (UniProt F8W726),-0.002,–,0.008,–,–,0.123,0.077,0.025,-0.027,-0.094
TRIM5 (UniProt Q9C035),–,0,0.017,-0.005,0.25,–,–,–,–,–
VKORC1 (UniProt Q9BQB6),-0.079,–,-0.078,0.072,0.03,0.033,-0.006,0.008,-0.09,-0.088
XRCC1 (UniProt P18887),–,-0.1,-0.09,–,-0.192,–,–,0.006,-0.239,–
TTC26,–,–,–,-0.088,–,0.068,–,–,–,–
WDR75 (UniProt Q8IWA0),-0.153,-0.156,–,-0.073,0.166,-0.061,–,–,–,-0.041
WARS1 (UniProt G3V5U1),–,-0.237,–,–,–,0.554,-0.03,–,–,–
TRPT1 isoform 4 (UniProt Q86TN4),–,–,0.071,–,–,–,0.084,–,–,–
UTP20 (UniProt O75691),0.093,-0.355,0.105,–,–,–,–,–,–,–
WEE1 (UniProt P30291),0.07,0.203,0.003,-0.103,0.046,0.072,–,-0.209,0.195,-0.028
U2AF1L5 (UniProt P0DN76),–,–,-0.303,0.138,0.112,0.04,-0.289,–,–,0.045
WARS1 (UniProt G3V3P2),–,–,–,–,–,1.27,–,–,–,–
UTP3 (UniProt Q9NQZ2),-0.012,-0.376,-0.007,-0.052,0.165,-0.41,0.067,0.236,0.092,–
TSC2 (UniProt P49815),-0.23,-0.01,-0.295,–,–,-0.052,-0.062,0.016,-0.041,–
WDR4 isoform 3 (UniProt P57081),–,0.017,–,–,–,0.142,–,-0.044,-0.036,–
